From PubChem BioAssay AID1671192 (National Center for Advancing Translational Sciences (NCATS), 2021)
Records with an inconclusive call do not appear. Activity calls are given as the source filed them. Calls follow the shape of the dose curve; as a rule, active = well fitted curve in the direction sought with a large enough effect; inconclusive = small, poorly fitted or top-dose-only effect, or another doubt; inactive = no such curve, though single readings can be large or run the other way.

molecular target: Polyunsaturated fatty acid lipoxygenase ALOX15 (Homo sapiens) (UniProt P16050); experiment: Counterscreen qHTS for inhibitors of human arachidonate 12S-lipoxygenase (ALOX12): ALOX15 Assay; conditions: purified ALOX15 enzyme activity; series mostly up to 233 µM; activity change, negative = inhibition: at the top concentration; also: 0% is about no effect
Sequence (P16050 whole entry, looked up): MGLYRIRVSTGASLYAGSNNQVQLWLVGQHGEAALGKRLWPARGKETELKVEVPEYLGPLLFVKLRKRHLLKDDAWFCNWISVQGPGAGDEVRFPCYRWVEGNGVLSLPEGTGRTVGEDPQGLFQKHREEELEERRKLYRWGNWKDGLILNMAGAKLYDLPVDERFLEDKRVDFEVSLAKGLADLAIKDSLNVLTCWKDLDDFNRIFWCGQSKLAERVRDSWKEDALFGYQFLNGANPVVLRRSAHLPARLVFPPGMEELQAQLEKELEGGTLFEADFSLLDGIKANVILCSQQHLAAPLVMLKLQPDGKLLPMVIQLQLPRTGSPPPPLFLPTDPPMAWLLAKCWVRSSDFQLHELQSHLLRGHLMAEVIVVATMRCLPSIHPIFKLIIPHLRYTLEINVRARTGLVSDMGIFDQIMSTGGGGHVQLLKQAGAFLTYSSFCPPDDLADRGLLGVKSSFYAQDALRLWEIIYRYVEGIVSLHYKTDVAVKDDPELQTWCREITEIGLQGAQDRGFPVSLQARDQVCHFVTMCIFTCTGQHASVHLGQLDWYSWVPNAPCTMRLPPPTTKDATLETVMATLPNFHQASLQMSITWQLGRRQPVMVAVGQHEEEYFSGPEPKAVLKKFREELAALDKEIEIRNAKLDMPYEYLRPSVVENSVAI
Excerpt: Assay Provider: Theodore R. Holman Ph.D.
University of California, Santa Cruz, California
Human lipoxygenase 12hLO is a member of the closely related lipoxygenase family of enzymes which catalyze the site-specific oxidation of arachidonic acid to various hormone precursor molecules and as such is a candidate for drug development in a variety of disease areas, such as cancer and inflammation. Inhibition of 12hLO activity was screened by utilizing arachidonic acid as a substrate. The extent of hydroperoxide product formation was measured by a secondary chromogenic reaction in which xylenol orange (XO, Sigma-Aldrich, cat. number 39,818-7) reacts with the ferric ions produced from the reaction between the hydroperoxide and ferrous ions. The Fe (III)-XO complex is characterized with red-shifted absorbance at 560 nm. A purified preparation of human 12hLO was supplied by Dr. Holman laboratory, University of California, Santa Cruz.
An assay against arachidonate 15-lipoxygenase (ALOX15) was developed to assess selective inhibition against ALOX12. Desired compounds would show potent inhibition against ALOX12 and minimal to no inhibition against ALOX15.
SEQUENCE No. (e.g., 1, 2, 3, etc.); PARAMETER (e.g., Cells, Incubation, Reagent, etc.); VALUE; DESCRIPTION
1; Enzyme; 3 uL; 40 nM ALOX15 (15hLO-1) enzyme solution dispensed in 1536-well Greiner black, clear bottom plates.
2; Compound; 23 nL; compounds and controls were added.
3; Incubate; 15 min; room temperature.
4; Substrate; 1 uL; 50 uM arachidonic acid (final concentration).
5; Incubate; 30 min; room temperature.
6; Reagent; 4 uL; Fe-XO solution was added to each well.
8; Incubation; 30 min; room temperature
9; Detector; absorbance; Read 1 at 405 nm absorbance using ViewLux (PerkinElmer) CCD imager.
10; Detector; absorbance; Read 2 at 573 nm absorbance using ViewLux (PerkinElmer) CCD imager.
NOTES (numbers refer to sequence above)
1; 40 nM ALOX15 (final concentration) in buffer solution (25 mM Hepes, 0.01% Triton X-100, pH 7.5) was dispensed in columns 1, 2, 5 - 48. Column 1 is neutral (100% activity). Buffer only was dispensed in columns 3 and 4 as no enzyme negative controls. The plates were covered with metal lids with gas-exchange holes.
2; Compounds were pin transferred via a Kalypsys Pin Tool (Wako USA) in column 5 - 48. Control compound was transferred in column 2, titration of nordihydroguaiaretic acid (NDGA, Sigma-Aldrich, N5023) with top concentration of 10 mM in DMSO then 1:2 dilution in duplicate. Dilution factor of 23 nL into 4 uL final assay volume.
3; Covered assay plates were incubated for 15 min at room temperature.
4; Substrate was added to start the reaction; 50 uM arachidonic acid (Sigma-Aldrich, St. Louis, MO) was dispensed throughout the plate.
6; Chromogenic detection reagent solution (divalent iron/xylenol orange, Fe-XO) was added to each well: 200 uM xylenol orange, 300 uM ferrous ammonium sulfate prepared freshly in 50 mM sulfuric acid.
9, 10; Two absorbance readouts were obtained at 405 nm and at 573 nm using a ViewLux high-throughput CCD plate imager (PerkinElmer). The 573 to 405 (Read 2 / Read 1) absorbance ratio was used to compute reaction progress.

| Structure (SMILES) | activity change, negative = inhibition |
| --- | --- |
| CNC(C)c1ccc(Cl)cc1 (stereo not given) | -14.3% (inactive) |
| c1ccc(CC2CN3CCCC3CN2)cc1 (stereo not given) | -5.65% (inactive) |
| O=C(Cc1ccc(Cl)cc1)N1Cc2ccccc2CC2(CCCN2CC2CCNC2)C1 (stereo not given) | -1.25% [at 110 µM] (inactive) |
| O=C1NC2(Cc3ccccc31)CN(CC1CC1)C2 | 9.8% (inactive) |
| O=C(O)C1=NOC2CN(Cc3cccc(Br)n3)CC12 (stereo not given) | -9.19% [at 146 µM] (inactive) |
| CNC1CCc2ccccc21 (stereo not given) | -19.7% (inactive) |
| CN(C)c1ccc(CN2CCC3(CC2)C(=O)Nc2ccccc23)cc1 | -21.5% [at 146 µM] (inactive) |
| O=C1Nc2ccccc2C12CCN(CC1CCCCC1)CC2 | -21.5% [at 146 µM] (inactive) |
| CCN1CCCCC12Cc1ccccc1CN(C(=O)Cc1ccc(OC)cc1)C2 (stereo not given) | -13.8% [at 110 µM] (inactive) |
| COc1ccc(CC(=O)N2Cc3ccccc3CC3(CCCCN3C)C2)cc1 (stereo not given) | 1.23% [at 110 µM] (inactive) |
| CCN1CCCCC12Cc1ccccc1CN(C(=O)Cc1ccccc1)C2 (stereo not given) | 30.9% [at 110 µM] (inactive) |
| O=C(O)C1=NOC2CN(Cc3ccccc3)CC12 (stereo not given) | -24.1% (inactive) |
| CC1CN2CCCCC2CN1 (stereo not given) | -4.4% [at 343 µM] (inactive) |
| O=C1Nc2ccccc2CN(Cc2ccncc2)C12CCNCC2 | -28.4% [at 110 µM] (inactive) |
| c1cnc2nc(C3CCNCC3)[nH]c2c1 | -13.3% (inactive) |
| O=[S+]1([O-])NC2(CCN(CC3CCOCC3)C2)COc2ccncc21 (stereo not given) | 6.63% [at 110 µM] (inactive) |
| COc1ccc(C(CN)N2CCCC2)cc1 (stereo not given) | 1.12% (inactive) |
| CCCCC1CN2CCCC2CN1 (stereo not given) | -19.4% (inactive) |
| FC(F)(F)CN1C2CCC1CN(c1cncc(Br)c1)C2 | -17.5% [at 110 µM] (inactive) |
| CC(C)C1CN2CCCC2CN1 (stereo not given) | -28.7% (inactive) |
